Screening data (PubChem BioAssay)
An excerpt weighted towards active compounds, which were near 4.1% of everything screened.
Bead autofluor: counter-screen for toxin protease inhibitors: compound fluorescence; compound autofluorescence counterscreen, microsphere flow cytometry; active compounds read high; fluorescence intensity (no concentration beside the values); actives 3.1% (n = 360,000); AID 624483; in the data active means fluorescence intensity above about 16000; inconclusive means no clear call, values can overlap the other calls
Anthrax LF prot: anthrax lethal factor protease inhibition | AID 588501 | multiplex microsphere protease cleavage assay, LF | actives 0.12% (n = 360,000) | inhibition, % at 10 µM; further: plate controls were buffer without enzyme for full effect and enzyme alone for no effect
BoNT A protease: BoNT A light chain protease inhibition. multiplex microsphere protease substrate cleavage, flow cytometry. AID 588499. inhibition, % at 10 µM. actives 0.17% (n = 360,000); further: plate controls were buffer without enzyme for full effect and enzyme alone for no effect
BoNT-F LC inh: inhibitors of Botulinum neurotoxin F light chain protease; Multiplex microsphere protease cleavage assay, flow cytometry; inhibition, % at 10 µM; actives 0.22% (n = 360,000); AID 588497; in the data active means inhibition above about 35%, passing the limit was not always enough; inconclusive means no clear call, values can overlap the other calls; further: plate controls were buffer without enzyme for full effect and enzyme alone for no effect
VHR inh abs: DUSP3 (human) phosphatase inhibition; AID 1654; recombinant VHR phosphatase, pNPP absorbance; actives 0.52% (n = 290,000); inhibition, % at 13.3 µM; in the data active means inhibition above about 50%
MazEF act: increases E. coli MazEF RNase cleavage of RNA; P0AE70; FAM/BHQ RNA-DNA oligo cleavage fluorescence, 5 h; activation, % at 20 µM; actives 0.32% (n = 350,000); in the data active means activation above about 50%
The depositor's hits bear a star; ? = inconclusive; . = not tested or not shown; ! = a repeat was not active. Unless noted, no stated cut-off is given here; in the data, active means inhibition above about 30%; inconclusive means no clear call, values can overlap the other calls; inactive means below that.

SMILES	Bead autofluor	Anthrax LF prot	BoNT A protease	BoNT-F LC inh	VHR inh abs	MazEF act
Nc1nc(N=Nc2ccc(O)cc2)cc(=O)[nH]1	2818	-1.4	-0.3	2.3	.	-40.8
CN1CCN(c2ccc(CNC(=O)c3ccc(-c4ccc(F)c(F)c4)c4ccoc34)cc2)CC1	2790	-8.8	0.2	2.7	.	.
O=C(Nc1ccc(O)c(-c2nc3ccccc3s2)c1)c1cc(=O)c2ccccc2o1	7577	-1.4	1.9	12.9	52.6*	2.9
O=C1NC[C@@H](CCCCN2CCN(CC3CCCCC3)C(=O)C2=O)N(CC2CCCCC2)C1=O	5841	-7.3	0.5	0.9	.	.
Cc1ccc2c(c1)CC1(CN2C)C(=O)NC(=O)N(c2cc(C)ccc2C)C1=O (stereo not drawn)	22449*	-1.0	1.3	2.7	14.7	-6.2
Cc1ccccc1NC(=O)COc1coc(CN2CCN(c3ccccc3)CC2)cc1=O	4694	4.5	2.9	4.9	.	-0.4
COc1cccc(NC(=O)C2(C)CCN2C(=O)Cc2ccc(C(C)C)cc2)c1 (stereo not drawn)	3885	-2.4	0.0	-3.3	.	.
COCCOC(=O)c1c(C)n(C)c2ccc(OC(=O)c3ccccc3F)cc12	3227	-22.3	-1.3	11.1	34.4	1.1
COc1ccc(N2C(=O)CCC2=O)cc1	20610*	-2.0	?	4.6	12.9	1.8
Cc1noc(C)c1S(=O)(=O)N1CCCCC1c1cc(C(=O)Nc2cccc3c2CCCC3)no1 (stereo not drawn)	4014	-3.3	-0.1	2.8	.	.
COCCNC(=O)c1ccc2c(c1)CCN2S(C)(=O)=O	?	-0.5	-0.2	4.6	28.7	6.5
COCCCN1C(=O)c2ccccc2C1C(=O)NC1CCCCCC1 (stereo not drawn)	22972*	1.4	2.2	1.3	21.3	-2.1
CCOC(=O)N1CCN(C(=O)CNC(=O)c2ccc(Br)o2)CC1	3699	-6.2	-4.4	?	7.4	-4.8
Cc1ccc(N2CC(C(=O)NC3CC3)CC2=O)cc1 (stereo not drawn)	5894	-1.4	-0.9	0.7	52.9*	4.6
O=C1CN(c2ccccc2Cl)C(=O)CN1c1ccccc1Cl	23954*	-2.2	-1.3	-3.6	18.1	4.5
COc1cccc(CN(C)C(=O)CCN(c2ccccc2)S(=O)(=O)c2ccc(C)cc2)c1OC	6087	-1.4	-2.2	-1.6	.	2.4
COc1ccc(N2CC(C(=O)OCC(=O)Nc3cccc(C)c3C)CC2=O)cc1 (stereo not drawn)	4999	-2.0	0.2	-1.1	-52.2	2.3
CCOC(=O)c1c(C)[nH]c(C(C)=NNC(=O)Cn2nc(C)cc2C)c1C	?	-1.4	-0.5	-5.2	.	-1.0
CCOc1ccc2nc3ccc4[nH]onc4c3c2c1	5438	11.8	?	49.5*	.	-1.2
CCOC(=O)c1cc2c(c(-c3cccc(C#Cc4ccc(OC)c(OC)c4)c3)n1)[C@@H](CCO)N(S(=O)C(C)(C)C)C2 (stereo partly drawn)	6114	-4.8	-0.8	-12.4	.	.
COc1ccc(S(=O)(=O)N2CCN(C(=O)COc3ccccc3)CC2)cc1	3395	1.5	-1.1	-1.0	29.6	6.6
COc1cccc(OC)c1C(=O)N1CCOCC1	22982*	0.3	?	1.2	17.8	0.1
CC1(C(=O)NS(=O)(=O)c2ccc(Cl)s2)CCN1C(=O)Cc1ccc(-c2ccccc2)cc1 (stereo not drawn)	4067	-8.3	-0.3	-7.3	.	.
COc1cccc2cc(C(=O)C3=C(O)C(=O)N(CCN(C)C)C3c3ccc(Cl)cc3)oc12 (stereo not drawn)	3918	30.3*	?	?	38.8	4.2
CCCCCC(=O)Nc1ccc(N2CCN(CC)CC2)c(Cl)c1	23051*	2.3	-1.9	-4.7	-1.4	2.7
SMILES	Bead autofluor	Anthrax LF prot	BoNT A protease	BoNT-F LC inh	VHR inh abs	MazEF act
CCN(CC)c1ccc(O)c(C=Nc2ccc(C)c(C)c2)c1	2838	23.0	50.4*	6.7	12.1	-2.2
O=C(CCC(=O)N(CC(=O)NC1CCCC1)c1ccc(F)cc1)Nc1nccs1	5555	2.2	0.5	4.4	7.4	-3.2
OC(CCCCN1CCCCC1)c1ccccc1 (stereo not drawn)	22737*	-2.0	?	3.0	21.4	-15.2
C=CCn1c(SCC(=O)c2ccc(NS(=O)(=O)c3ccccc3)cc2)nnc1-c1cccs1	20128*	-0.4	?	0.3	-12.1	-9.3
Cc1ccc(NCN2C(=O)C3CC=C(Cl)CC3C2=O)cc1 (stereo not drawn)	2906	-0.7	-0.3	-3.3	16.6	2.1
CCOc1c(C)cc(-c2ncccc2O)cc1C	22538*!	-1.8	-1.3	-3.8	28.0	-3.3
